# Measurements published in PubChem BioAssay (NCATS).
# Where “and” joins values, the source holds several entries; their conditions need not be identical. Identical values can stand only once. Inconclusive results are not listed. Unmarked numbers belong to inactive results. Calls come from the whole dose curve; as a rule, active = well fitted activation curve with a large enough effect; inconclusive = small, poorly fitted or top-dose-only effect; inactive = no such curve, though single readings can be large or run the other way.
# Target: Cellular tumor antigen p53 (Homo sapiens) (UniProt P04637)
# Experiment: Primary qHTS for small molecule compounds that upregulate eGFP-tagged delta133p53alpha (in N-terminal) cells. (AID 2060322);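 note: series mostly up to about 56 µM; 0% = DMSO vehicle and 100% = reference activator; nearly all actives have a fitted effect of over 75% in size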
# Conditions: NCI-H358 eGFP-delta133p53alpha fluorescence, 24 h; activation: hits give high values
# Procedure, shortened: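 NCI-H358 cells pre-induced 24 h with 10 ng/ml doxycycline to express N-terminal eGFP-delta133p53alpha, then dosed 24 h at 37C without doxycycline; fixed, Hoechst-stained, GFP intensity by laser scanning cytometry, normalized to DMSO (0%) and 57.5 uM 5-azacytidine (100%).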
# Cellular tumor antigen p53 (Homo sapiens), sequence (P04637 whole entry, looked up): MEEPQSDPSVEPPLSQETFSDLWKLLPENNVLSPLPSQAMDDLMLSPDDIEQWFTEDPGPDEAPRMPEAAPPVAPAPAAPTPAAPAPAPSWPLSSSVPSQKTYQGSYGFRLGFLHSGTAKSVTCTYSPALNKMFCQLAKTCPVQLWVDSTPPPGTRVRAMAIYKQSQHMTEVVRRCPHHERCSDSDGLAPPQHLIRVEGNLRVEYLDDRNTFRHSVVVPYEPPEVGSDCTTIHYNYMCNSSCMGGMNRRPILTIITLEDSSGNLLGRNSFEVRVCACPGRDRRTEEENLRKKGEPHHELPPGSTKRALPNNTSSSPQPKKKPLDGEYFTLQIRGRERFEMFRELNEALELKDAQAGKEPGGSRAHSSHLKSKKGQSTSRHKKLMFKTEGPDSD
row,SMILES,activation
1,O=[N+]([O-])c1ncc[nH]1,15.2%
2,NC(=O)CS(=O)C(c1ccccc1)c1ccccc1 (stereo not drawn),-6.21%
3,COC[C@H]1OC(=O)c2coc3c2[C@@]1(C)C1=C(C3=O)[C@@H]2CC[C@H](O)[C@@]2(C)C[C@@H]1OC(C)=O,13.2%
4,Clc1ccc(N2CC3CCC(C2)N3)nn1,-9.56%
5,CCOP(=O)(NC(C)C)Oc1ccc(SC)c(C)c1 (stereo not drawn),10.7%
6,CCOC(=O)CC(SP(=S)(OC)OC)C(=O)OCC (stereo not drawn),-9.21% and 9.21%
7,CC(Cc1ccccc1)NCc1ccccc1Cl (stereo not drawn),16.4%
8,CCN(CC)CCOC(=O)C(C)(c1ccccc1)c1ccccc1,-8.47%
